Laboratory results as given in PubChem BioAssay (NCI).
About 79,000 compounds went through this panel and 15% of them were active in at least one assay; those are over-represented in the sample as a whole. A number with no mark means an inactive call. The source made the active and inactive calls. Rule as the data show it: active = growth inhibition above about 70%; inactive = the rest.

How the values were obtained:
[1] = NCI Yeast Anticancer Drug Screen. Data for the rad50 strain (AID 155);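 also: 0% = growth of vehicle-only cultures of the same strain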; details: S. cerevisiae rad50 strain growth inhibition; at 50.0 µM; stronger effect = higher value
Method in brief: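 Genetically altered yeast (DNA repair pathway); compound treatment; growth inhibition vs vehicle ctrl.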

[2] = NCI Yeast Anticancer Drug Screen. Data for the mec2-1 strain (AID 157); details: S. cerevisiae mec2-1 strain, at 50.0 µM, stronger effect = higher value
Method in brief: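 Using mec2-1 yeast: add compound, measure growth, express inhibition versus vehicle-treated cultures.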

[3] = NCI Yeast Anticancer Drug Screen. Data for the sgs1 mgt1 strain (AID 161);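 also: 0% = growth of cultures given vehicle only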; details: S. cerevisiae sgs1 mgt1 strain, at 50.0 µM, stronger effect = higher value
Method in brief: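 Yeast cells carrying a defined DNA-repair defect were exposed to test compounds. Growth inhibition was measured relative to vehicle-treated controls.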

[4] = NCI Yeast Anticancer Drug Screen. Data for the cln2 rad14 strain (AID 165);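 also: 0% = growth equal to vehicle treated cultures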; details: S. cerevisiae cln2 rad14 strain, at 50.0 µM, stronger effect = higher value
Method in brief: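 Yeast strain cln2 rad14, bearing defects in cell cycle control and DNA repair, serves as the test system; values reflect growth inhibition compared with vehicle.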

[5] = NCI Yeast Anticancer Drug Screen. Data for the bub3 strain (AID 167); details: S. cerevisiae bub3 mutant strain, at 50.0 µM, stronger effect = higher value
Method in brief: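 Yeast carrying a defined mutation is treated with each compound, and growth is compared with that of vehicle-exposed cells to give inhibition.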

[6] = NCI Yeast Anticancer Drug Screen. Data for the mlh1 rad18 strain (AID 175); details: S. cerevisiae mlh1 rad18 strain growth inhibition; at 50.0 µM; stronger effect = higher value
Method in brief: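 Steps: expose repair-defective yeast to compound; measure growth; express inhibition against vehicle-treated controls.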

Row | SMILES | growth inhibition [1] | growth inhibition [2] | growth inhibition [3] | growth inhibition [4] | growth inhibition [5] | growth inhibition [6]
1 | CC1(C)OC2COC3(CO)OC(C)(C)OC3C2O1 (stereo not given) | -2.2% | 20.6% | 15.4% | -65.5% | 15.2% | 17.4%
2 | O=C(O)[C@H]1C[C@H](O)CCN1 | -30.4% | -8.65% | -34.2% | 1.25% | -3.85% | -10.6%
3 | Cc1ccc(/C=C/C(=O)C(C)(C)CN2CCCCC2)cc1 | 35.6% | -9.05% | 25.1% | 14.3% | 10% | 17.9%
4 | Cc1cc(Sc2ccc(Cl)cc2)nc(Sc2ccc(Cl)cc2)c1C#N | 7.6% | -30.5% | -27.9% | -20.6% | -10.7% | -26.9%
5 | COc1cccc(/C=C/c2cc3c(cc2Br)OCO3)c1 | 3.3% | -3.35% | 2.55% | 3.65% | 1.9% | -6.3%
6 | CC1(C(Cl)Cl)C=CC(=O)c2ccccc21 (stereo not given) | 37% | 35.6% | 21.4% | 15.3% | 12.3% | 4.9%
7 | CC1(C)OC(C(O)CO)C(C2COC(=S)O2)O1 (stereo not given) | 1.45% | 15.9% | 8.45% | 33.5% | 12.6% | -1.8%
8 | S=C(/C=C1\SC(=Nc2ccccc2)C(=Nc2ccccc2)N1c1ccccc1)Nc1ccccc1 | 1.25% | -9% | -9.6% | -4.1% | 10.3% | 1.35%
9 | Nc1ncnc2c1ncn2C[c-]1[c-][c-][c-][c-]1.[Fe].[c-]1[c-][c-][cH-][c-]1 | -4.95% | -23.8% | -11.9% | -40.7% | -15.7% | -8.8%
10 | Cc1ncc([N+](=O)[O-])n1CCNCCCCn1ccnc1[N+](=O)[O-] | -28.4% | -21.6% | -6.15% | -23.7% | -52.3% | -17.9%
11 | OCC1OC(n2cnc3c(NCc4ccccc4)ncnc32)C(O)C1O (stereo not given) | -14.3% | -2.5% | 3.2% | -44.2% | 11.6% | 0.55%
12 | CC(=O)OC/C=C1/CC[C@H]2[C@@H]3CCC4=CC(=O)[C@H](C)C[C@]4(C)[C@H]3[C@@H](O)C[C@]12C | -1.85% | -2% | 4.05% | 1.8% | -9.2% | -21.8%
13 | O=C(O)CCc1ccccc1CC(=O)O | 12.8% | -9.95% | -10.8% | -10.1% | -12.3% | 13.2%
14 | O=C(O)CS(=O)(=O)Cc1ccc(Cl)cc1Cl | 15.6% | 20.4% | 24% | 12.8% | 25.1% | 18.6%
15 | Clc1ccc(C2NC(c3ccccc3)c3c(ccc4ccccc34)O2)cc1Cl (stereo not given) | 86.2% (active) | 92.6% (active) | 92.2% (active) | 88.2% (active) | 90.5% (active) | 92.1% (active)
16 | CCC/C=C(\CC)COC(=O)Nc1ccccc1 | -1.15% | -19.6% | -9.55% | -47.9% | -31.1% | -1.75%
17 | O=C(CCCSCCCC(=O)N/N=C/c1ccccc1O)N/N=C\c1ccccc1O | 4.7% | -0.5% | 4.95% | 0.75% | 6.65% | 19.8%
18 | O=S(=O)(c1ccccc1)c1ccccc1Br | 8% | 14.8% | -3.3% | -18.4% | -10.2% | 35%
19 | CCCCCCC(=O)c1ccco1 | 2.4% | -18.6% | -1.05% | 14.9% | -1.75% | -11.8%
20 | CC(C)C1CSC2N1C(=O)C2(OCc1ccccc1)C1CC1 (stereo not given) | 3.3% | -22.4% | -3.2% | -16.2% | -20.1% | 9.1%
